Compound activity deposited in PubChem BioAssay by National Center for Advancing Translational Sciences (NCATS).
Abeta rescue: A-beta toxicity reversal in yeast; yeast expressing A-beta42, growth rescue, OD600, 48 h; response scale: 0% DMSO, 100% iron-clioquinol control; actives 0.063% (n = 410,000); Potency, µM (top dose mostly 46.1 µM), hits mostly activators; note: nearly all actives have a fitted effect of over 55% in size
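Yeast growth medium received pinned compounds, then yeast cells expressing toxic A-beta were added; plates incubated at 30 C for 48 hr. Growth read as absorbance at 600 nm, normalized to DMSO and equimolar FeCl3 plus clioquinol controls.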
FUS yeast rescue: suppressors of FUS proteinopathy in yeast; Potency, µM (doses to about 76.6 µM), actives largely listed as activators; actives 0.24% (n = 390,000); S. cerevisiae FUS-expressing, growth rescue, OD600, 24 h; note: nearly all actives have a fitted effect of over 55% in size
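Yeast FUS proteinopathy model; galactose-induced FUS (2%), starting OD 0.005. Cpds in dilution series, 24hr, 30C, 99% humidity. Abs 600 nm growth. Pos ctrl CP55940 (top 92uM final); neg ctrl DMSO.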
TDP-43 yeast inh: rescues yeast growth from TDP-43 toxicity; TDP-43 expressing yeast growth rescue, BacTiter-Glo, 24 h; Potency, µM (top dose mostly 46.1 µM), hits mostly activators; actives 1.8% (n = 410,000); note: nearly all actives have a fitted effect of over 50% in size
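Cell-based yeast growth screen: TDP-43 expression induced in galactose, inoculum OD600=0.02 after raffinose pregrowth to mid-log. Read-out BacTiter-Glo luminescence at 24 hr, 30 deg C; inhibition of toxicity seen as signal increase.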
aSyn rescue: rescues yeast growth from alpha-synuclein toxicity; Yeast expressing alpha-synuclein, growth rescue, BacTiter-Glo, 24 h; Potency, µM (series often up to 46.1 µM), actives largely listed as activators; actives 0.14% (n = 370,000); AID 652106; note: nearly all actives have a fitted effect of over 65% in size
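Galactose-induced alpha-syn yeast (OD600=0.02, raffinose-pregrown) + pinned cpd, 24 hr, 30 deg C; growth by BacTiter-Glo luminescence. Growth restoration scores as activation.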
Hits are given with their value; - = inactive; ? = inconclusive; . = no result given; [ ] = remark or other dose. Rows were chosen to be rich in hits. Some 2.1% of all compounds tested hit in one or more screens of this group. Calls come from the whole dose curve; as a rule, active = well fitted curve in the direction sought with a large enough effect; inconclusive = small, poorly fitted or top-dose-only effect, or another doubt; inactive = no such curve, though single readings can be large; an effect the other way counts as inactive or inconclusive.

SMILES	Abeta rescue	FUS yeast rescue	TDP-43 yeast inh	aSyn rescue
S=C1SCN(Cc2ccco2)CN1Cc1ccco1	-	-	?	-
Brc1ccc(CSc2ccc3nnc(-c4cccnc4)n3n2)cc1	-	-	15.8µM	-
O=C1N=C(N2CCCCC2)S/C1=C\c1ccc(Cl)cc1	-	-	-	-
COc1cc(C(=O)Nc2ccc3oc(-c4ccc(C)c(Br)c4)nc3c2)cc(OC)c1OC	-	-	10µM	.
CN(C)S(=O)(=O)Oc1ccsc1C(=O)Nc1ccc(Br)cc1	?	-	12.6µM	-
Cc1ccc(Sc2nnc(-c3ccccc3)cc2C#N)cc1	-	-	-	-
O=C(Nc1ccccc1)O/N=C/c1ccc(F)cc1	-	-	10µM	-
COc1ccc(NC(=O)Cn2c(SCc3cccc(Cl)c3)nc3ccncc32)c(OC)c1OC	-	-	-	.
COc1ccc(-c2nn(C)c3sc(C(=O)N4CCN(c5ccccc5F)CC4)cc23)cc1OC	-	-	20µM	.
O=c1oc(CCCO)cc2ccc(C#Cc3ccsc3)cc12	-	-	-	-
CCOC(=O)[C@@]12CCCC3=C1N(CCC3)C(=O)[C@H]2CC(=O)NCC1CCCCC1	.	-	.	.
COC(=O)C1=C(C(=O)OC)SC(=C2C(=S)C(C)(C)N(C(=O)C3CC3)c3ccccc32)S1	-	-	2.2µM	-
Cc1ccc(-c2noc(C3CCCN(C(=O)c4c(F)cccc4F)C3)n2)cc1 (stereo not drawn)	-	-	-	-
O=C(Nc1cc(S(=O)(=O)N2CCOCC2)ccc1N1CCCC1)c1cc2c(s1)CCCC2	.	-	.	.
COC(=O)c1ccc2c(C3(c4c[nH]c5ccccc45)CCN(C(=O)OC(C)(C)C)CC3)c[nH]c2c1	.	-	.	.
CCCC(=O)N1c2ccccc2C(=C2SC(C(=O)OC)=C(C(=O)OC)S2)C(=S)C1(C)C	-	-	?	-
Cc1cccc(N2CCN(C(=O)CSc3ccsc3[N+](=O)[O-])CC2C)c1 (stereo not drawn)	?	-	18µM	-
CN(C)CCCNc1cc(N2CCN(C)CC2)ncn1	.	.	.	-
Cc1ccc(O)c(-c2cc3ccccc3[nH]2)c1	-	-	3.16µM	-
COc1ccc(C2=NN(C(C)=O)CC2c2cccc([N+](=O)[O-])c2)cc1 (stereo not drawn)	.	-	11µM	-
O=[N+]([O-])c1cccc(NC(=S)N2CCc3ccccc32)c1	?	-	13µM	-
OC(c1cccc(Cl)c1)c1nc(-c2cccc3cccnc23)cs1 (stereo not drawn)	?	-	?	18µM
Cc1ccc(-c2ccccc2)n1-c1ccc(C(=O)O)cc1	-	-	12.6µM	-
CCOc1cc(/C=C/c2ccc3cccc([N+](=O)[O-])c3n2)ccc1O	-	.	16µM	-
Cc1cccc(C(=O)NC(=S)N2CCc3ccccc3C2)c1	?	-	20µM	-
SMILES	Abeta rescue	FUS yeast rescue	TDP-43 yeast inh	aSyn rescue
CN1C(=O)/C(=C2\SC(N3CCCCCC3)=NC2=O)c2ccccc21	-	-	15.8µM	-
CC1=CC2=NC(=O)/C(=C\c3cccn3CCOc3cc(C)ccc3C)C(=N)N2O1	-	-	15.8µM	-
O=C1C(=O)c2c(ccc3ccccc23)-c2ccccc21	-	-	2µM	-
C#CCOCCOCCOCCNc1nc(N2CCN(C(=O)CCCCCCCCCCNC(=O)[C@H](CCCCN)n3cc(CCO)nn3)CC2)nc(N2CCN(C(=O)CCCCCCCCCCNC(=O)[C@H](CCCCN)n3cc(C[C@@H](C)CC)nn3)CC2)n1	-	?	-	-
C=CCN1C(=O)/C(=C/c2ccc(O)c(OC)c2)S/C1=N/c1nccs1	-	.	22.4µM	-
Cc1csc(NC(=O)Cc2ccc(Br)cc2)n1	-	-	10µM	-
Cc1nc(CS(=O)(=O)c2ccccc2)cc(Sc2ccccc2Cl)n1	-[9.22 µM]	-	32µM	-
Cc1ccc(NCc2ccc([N+](=O)[O-])s2)cc1	-	-	11.2µM	-
C#CCOCCOCCOCCNc1nc(N2CCN(C(=O)CCCCCCCCCCNC(=O)[C@H]([C@@H](C)CC)n3cc(CCCCCN)nn3)CC2)nc(N2CCN(C(=O)CCCCCCCCCCNC(=O)[C@H](CO)n3cc(CCCCCN)nn3)CC2)n1	-	14.1µM	-	-
Cc1ccc(Nc2ncccc2C(=O)NCc2cccs2)c(C)c1	-	-	11µM	.
Cc1c(C2(O)CCCCC2)[nH]c2cc(C(F)(F)F)ccc12	-	-	6.3µM	-
Cc1cc(NC(=O)Cn2nc(C)n3cccc3c2=O)ccc1Br	-	-	-	.
Cc1ccc(CSc2ncnc3c2cnn3Cc2ccccc2)cc1	-	-	-	-
O=C(NCc1ccccc1Cl)c1cnc2n(c1=O)CCS2	-	-	?	-
